# From the OligoGym collection
# Target: RIT1
# Assay: pooled miR-30 sensor sort-seq; sequence = guide strand
# Conditions: shRNA
# Further: reference of the scale not given here.
row,Sequence,sensor-assay potency score (higher = more potent)
1,TAAACTCTGCCTGTCCAGCTGT,0.108
2,TAAGCTGTTTAAACTCACGAAC,-0.618
3,TTCTTTCCTACGTATCTCCCGT,-0.212
4,TTGGTGACCTGTCTTAGCTGTT,-0.52
5,TATAGTAGCGGTATGCAGCAGA,0.384
6,TTGAGGTCTGACTTGTTTCCCA,-0.117
7,TAGCTGTTTGAGGTCTGACTTG,-0.94
8,TACACCACCAGCACCCAGCATC,-0.912

# Target: RNASE11
# Assay: as above
# Conditions: shRNA
row,Sequence,sensor-assay potency score (higher = more potent)
1,TTCTGTACAAACTTGCAGCTGG,0.788
2,TAATGAGGTAACACTATGGTAT,-0.534
3,TCTTTAATTATCTTCATTGTGC,-0.382
4,TTCTCTAATGAGGTAACACTAT,-1.05
5,TATTGCATCTCTTCGTCTGTAA,0.018
6,TTATCTTCATTGTGCTTTCTGA,-0.608
7,TGATGCTTCTGCAAGAACCAGG,-0.377
8,TTTAGTAAGACCCTAGTCCTAA,-0.427
9,TTCGTCTGTAAATTCTTCTTTA,-0.406
10,TTTAACTAACAGGATCGGGTTC,-0.116
11,TTGTGCTTTCTGATGCTTCTGC,0.534
12,TTGGATTTTTCACTCCTCCAGT,-0.449

# Target: RNF113A
# Assay: as above
# Conditions: shRNA
row,Sequence,sensor-assay potency score (higher = more potent)
1,TAGCTCGATGCTTCTCTAGTTT,-0.684
2,TAGTTTAGCAATCAATTCTTTC,-0.827
3,TTTTCCGGTCGAACCACAGTGC,-0.536
4,TAGATCTTGTCATCCTCCTTGC,0.184
5,TTCGTCGCTACTGCTGCCGCTT,-0.608
6,TAGCAATCAATTCTTTCGCTGG,0.133
7,TTAGCAATCAATTCTTTCGCTG,0.0148
8,TTTTCCTCTTCCTCTTCGCTGC,-0.23
9,ATAGATCTTGTCATCCTCCTTG,0.536
10,TTTACCACTGTCACGGGTCTTC,-0.541
11,TTCGCTGCTCAAGTCGCCGTAA,-0.391
12,TACTGCTGCCGCTTTCTCCGGG,-0.242

# Target: RNF122
# Assay: as above
# Conditions: shRNA
row,Sequence,sensor-assay potency score (higher = more potent)
1,TATAATTGTAACTTCTTGGCAT,0.823
2,ATCCGTATCGCTCACTCTGTGC,-0.963
3,TTTGCTGATAAAATAGCAGCAG,-0.0269
4,TATATCCGTATCGCTCACTCTG,-0.842
5,TATCCGTATCGCTCACTCTGTG,-0.565
6,TTGCTGATAAAATAGCAGCAGA,-0.908
7,TAGAATCCCAATGTTCTGCGTG,0.594
8,AAGTCTTCCAGACAGACTGCGC,-0.854
